For 52 compounds, activation results are on record in PubChem BioAssay AID624465 (National Center for Advancing Translational Sciences (NCATS), 2012).

The structures appear in SMILES notation. Screen size: about 360,000 compounds; about 300 (0.083%) were called active. Rule as the data show it: active = activation above about 40%; inconclusive = between about 15% and that limit; inactive = weaker than that. The entries come from a sample that favours actives as a whole.

For this test, the target named is D(2) dopamine receptor (Homo sapiens) (UniProt P14416). In words: Beta-Arrestin HTS for Positive Allosteric Modulators of the Human D2 Dopamine Receptor: Agonists. The conditions noted are these: DiscoveRx PathHunter D2 beta-arrestin, luminescence, 90 min; active compounds read high; 100% = 57 uM dopamine signal. A digest of the protocol: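 Agonist mode: compounds alone added to overnight-plated D2 PathHunter cells for 90 min at 37 C, with 57 uM final dopamine (EC100) defining full response. Beta-arrestin recruitment detected by chemiluminescent reagent, read after 1 h at ambient temperature.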
Sequence of D(2) dopamine receptor (Homo sapiens) (P14416 whole entry, looked up): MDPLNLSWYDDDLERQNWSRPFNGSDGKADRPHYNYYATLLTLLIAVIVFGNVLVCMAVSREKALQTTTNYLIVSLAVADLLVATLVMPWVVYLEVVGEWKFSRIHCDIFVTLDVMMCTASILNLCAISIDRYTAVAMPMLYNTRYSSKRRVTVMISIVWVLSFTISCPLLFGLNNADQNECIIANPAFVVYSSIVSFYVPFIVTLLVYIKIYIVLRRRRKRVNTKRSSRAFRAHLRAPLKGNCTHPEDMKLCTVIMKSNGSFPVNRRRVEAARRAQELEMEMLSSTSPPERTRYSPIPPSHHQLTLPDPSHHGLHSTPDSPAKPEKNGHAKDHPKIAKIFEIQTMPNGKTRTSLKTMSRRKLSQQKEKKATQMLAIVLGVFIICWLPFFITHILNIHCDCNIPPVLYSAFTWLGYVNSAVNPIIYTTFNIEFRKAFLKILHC
On to `CCOC1=C2CN(S(=O)(=O)c3ccc(C)cc3)[C@H](c3cccs3)C[C@H]2[C@H]2C(=O)N(c3ccccc3)C(=O)[C@H]2C1`, for which the activation was -3.55% (inactive).

With `CCn1c(SCC(=O)Nc2cccc(F)c2)nnc1-c1cc2cc(Br)ccc2o1`, the activation is 0.906% (inactive).

As for `Cc1noc(C)c1C(=O)NC(C)c1ccc2c(c1)OCO2` (configuration not stated), the activation is 2.73% (inactive).

For the compound `Cc1cc(C)cc(C(=O)N(CCc2ccccc2)C2=CC3CCC(C2)N3C)c1` (configuration not stated), the activation was 0.198% (inactive).

For `CCCOc1cc(C)c(S(=O)(=O)n2nnc3ccccc32)cc1C`, the activation is 2.16% (inactive).

For the compound `O=S(=O)(Cc1nnnn1-c1ccccc1)c1ccccc1`, the activation was 0.629% (inactive).

For `COC(=O)c1cc(CNC(=O)CC(C)c2ccccc2)ccc1OC` (configuration not stated), the activation was -6.11% (inactive).

In the case of `O=C1CCC(C(=O)N2CCCCO2)CN1Cc1cccc(C(F)(F)F)c1` (configuration not stated), the activation is 1.46% (inactive).

Consider `CCCNC(=O)c1cc(C2CCCCN2C(=O)OC)on1` (configuration not stated), for which the activation is -5.6% (inactive).

For the compound `CC(=O)Nc1cccc(/C(C)=N/NC(=O)c2c(-c3ccccc3Cl)noc2C)c1`, the activation was -0.376% (inactive).

Regarding `COc1cccc(C(O)c2ncc(-c3ccc4ccccc4c3)[nH]2)c1` (configuration not stated), the activation is -2.42% (inactive).

With `Cc1ccc2cccc(S(=O)(=O)N3CCN(c4ccccc4F)CC3)c2n1`, the activation was 1.48% (inactive).

Consider `CNc1cncc(-c2cccc(C(=O)N3CCOCC3)c2)n1`, for which the activation is -3.27% (inactive).

For `COc1ccc(CCn2c(NN=C3CCCC3)nc3c2c(=O)[nH]c(=O)n3C)cc1`, the activation was 46% (active).

For the compound `COc1ccc([C@H]2C[C@@H](n3cc(COC(=O)c4ccccc4)nn3)[C@H](O)CN2C(=O)c2cccs2)cc1`, the activation is -3.3% (inactive).

Regarding `CC1CCc2c(sc3c2C2=NS(=O)(=O)CCN2C=N3)C1` (configuration not stated), the activation is -1.75% (inactive).

As for `CN1C(=O)/C(=C/C=C2\SCCN2C)OC1=S`, the activation was -3.31% (inactive).

On to `COc1ccc(OCc2nnc3n2N=C(c2ccccc2)C(CC(=O)O)S3)cc1` (configuration not stated), for which the activation was -4.75% (inactive).

In the case of `COc1ccccc1N1CCN(S(=O)(=O)CCNC(=O)c2ccc(OC(C)C)cc2)CC1`, the activation is 4.66% (inactive).

For the compound `O=C(c1cccs1)N1CCN(Cc2ccc3c(c2)OCO3)CC1`, the activation is 46.9% (active).

With `O=C(Nc1ccccc1N1CCOCC1)c1ccc(OCc2cscn2)cc1`, the activation was 9.98% (inactive).

Consider `COc1cc(C(=S)N2CCOCC2)cc(OC)c1OC(=O)c1ccc([N+](=O)[O-])cc1[N+](=O)[O-]`, for which the activation was 48% (active).

Take `COP1(=O)C[C@@H](O)[C@@H](O)[C@@H](COCc2ccccc2)O1` (some centres not stated): the activation is 0.955% (inactive).

Turning to `O=C(Cn1nc([N+](=O)[O-])nc1Br)NC1CCCCC1`, the activation is 6.2% (inactive).

In the case of `CCCCN(Cc1ccccc1)C(=O)C1CCN(Cc2sccc2C)CC1`, the activation was -2.44% (inactive).

With `O=C(OCC(=O)N1CCN(C(=O)c2ccco2)CC1)c1c(Cl)cccc1Cl`, the activation was -10.9% (inactive).

For `Oc1cc2c(cc1O)CN(C(=S)NCCc1ccc(Cl)cc1)CCC2`, the activation is -1.87% (inactive).

With `CCCCNC(=O)c1nc(C2CCN(S(=O)(=O)c3ccc(F)c(F)c3)CC2)oc1-c1cccc(C(F)(F)F)c1`, the activation is -1.93% (inactive).

For the compound `CC1(C(=O)Nc2ccccc2Br)CCN1C(=O)CC1CC1` (configuration not stated), the activation was -0.948% (inactive).

Take `OCCN1CCN(c2ncnc3c2ncn3[C@H]2CN(Cc3ccco3)C[C@@H](CO)O2)CC1`: the activation was 2.19% (inactive).

As for `CN(C)c1ccc(CNC2C3CC4CC(C3)CC2C4)cc1` (configuration not stated), the activation is -0.168% (inactive).

With `O=c1ccc(-c2ccc(S(=O)(=O)Nc3ccccc3)o2)n[nH]1`, the activation is -1.56% (inactive).

For the compound `CC(C)C1C(=O)N(Cc2cn(CCC3OCCO3)nn2)CCS(=O)(=O)N1Cc1ccc(-c2ccccc2C(F)(F)F)cc1` (configuration not stated), the activation is -3.03% (inactive).

For the compound `CC1CCN(c2nc3c(c(=O)[nH]c(=O)n3C)n2CCCc2ccccc2)CC1`, the activation is 1.37% (inactive).

With `CN(CC(=O)NC1CCCCC1)S(=O)(=O)c1cccc2cccnc12`, the activation is -4.91% (inactive).

Turning to `CN(CCc1ccccn1)C1CCCN(S(=O)(=O)c2ccccc2Cl)C1` (configuration not stated), the activation was 4.32% (inactive).

On to `Cc1ccccc1-c1nc(CS(=O)(=O)CC(=O)N2CCc3ccccc3C2)c(C)o1`, for which the activation was -4.35% (inactive).

For the compound `O=C(O)CCCC(=O)Nc1ccc(Oc2cccc(C(F)(F)F)c2)nc1`, the activation was -2.77% (inactive).

For `Cn1nc(C(=O)OCC(=O)N(Cc2ccccc2)C(C)(C)C)c2ccccc2c1=O`, the activation is -5.43% (inactive).

Consider `COc1ccc(N(CC(=O)Nc2cc(OC)cc(OC)c2)S(=O)(=O)c2c(C)n[nH]c2C)cc1`, for which the activation was -3.11% (inactive).

For `COc1cccc(OCc2cc(C(=O)N3CCN(C(=O)c4ccco4)CC3)no2)c1`, the activation was 2.91% (inactive).

Consider `CCC(=O)N1c2ccc(S(=O)(=O)NCc3ccco3)cc2CC1C` (configuration not stated), for which the activation was 4.56% (inactive).

Consider `O=C1/C(=C\c2ccc([N+](=O)[O-])cc2)CS(=O)(=O)C/C1=C/c1ccc([N+](=O)[O-])cc1`, for which the activation is -8.23% (inactive).

With `COC(=O)C1CC2=C(CC(C)(C)CC2=O)N(c2ccccc2)C1=O` (configuration not stated), the activation was -1.92% (inactive).

For `Cc1cc2c(cc1C)NC1(C[C@H]3CCC(=O)N4CC[C@@H](C1)[C@@H]34)C(=NC(C)(C)CC(C)(C)C)N2` (some centres not stated), the activation was 1.8% (inactive).

For the compound `C/C(=N\NC(=O)c1ccc(CSc2nc(C)cc(C)n2)cc1)C1CCCCC1`, the activation is 2.32% (inactive).

Turning to `CC(C)(O)C#Cc1ccc(CNC[C@H]2O[C@@H](n3cnc4c(=O)[nH]c(N)nc43)[C@H](O)[C@@H]2O)s1`, the activation is -5.21% (inactive).

For the compound `O=C(CN1CCOCC1)Nc1c2c(nc3c1CCC3)CCC2`, the activation was -3.04% (inactive).

With `CC(NCc1ccccc1OC1CCCC1)c1ccccc1` (configuration not stated), the activation was -2.1% (inactive).

In the case of `CC(=O)NC(c1ccccc1)c1nc(-c2ccccc2C)cs1` (configuration not stated), the activation is 73.4% (active).

In the case of `CCOc1ccc(NC(=O)CN(C)C(=O)c2c(C)noc2C)cc1OCC`, the activation was -1.71% (inactive).

Regarding `CCCc1cc(=O)[nH]c(SCC(=O)c2c(N)n(CC(C)C)c(=O)n(C)c2=O)n1`, the activation is -5.56% (inactive).
